A selection: hits, their analogues and other compounds. The true share with any hit is near 17%.
TDP1 cell CPT – qHTS for Inhibitors of human tyrosyl-DNA phosphodiesterase 1 (TDP1): qHTS in cells in presence of CPT; chicken DT40 Tdp1-/-;hTDP1 cells + 20 nM CPT, ATP luminescence, 48 h; Potency, µM (series often up to 46.2 µM), without a hit: top-dose activity change, negative = growth inhibition, usual class: inhibitors; 420,000 compounds, 12% hits; AID 686979, 2013; further: on the % scale 0 is the no-effect control and ±100 the full control effect; nearly all actives have a fitted effect of over 55% in size
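Chicken DT40 Tdp1-/- cells stably complemented with human TDP1 were seeded at 400 cells/well in medium containing 20 nM camptothecin, exposed to pin-transferred compounds, and grown at 37 °C for at least 48 hr. Viability was read as ATP luminescence.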
TGFb SMAD3 inh – qHTS for Inhibitors of TGF-b; HepG2 CAGA-GFP TGF-b/SMAD3 reporter, GFP fluorescence, 18 h; TGF-beta stimulated, 500 pg/mL final; Potency, µM (highest dose often 46.1 µM), for inactives: at the top dose activity, negative = inhibition, usual class: inhibitors; 410,000 compounds, 1.2% hits; AID 588855, 2011; further: on the % scale 0 is the no-effect control and ±100 the full control effect; nearly all actives have a fitted effect of over 65% in size
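Read-out: total well GFP (ex488/em500-530) summed from mean per-cell fluorescence. Cells: HEPG2 CAGA-GFP, 1% FBS DMEM, 18 h at 37 degrees C with 500 pg/mL final TGF-beta. Unstimulated wells served as the full-inhibition control; stimulated DMSO wells = 0%.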
ATXN2 expr inh – Primary qHTS for Inhibitors of ATXN expression; 360,000 compounds, 0.72% hits; HEK-293 ATXN2-luciferase reporter, luminescence, 24 h; Potency, µM (doses to about 57 µM), inactives show top-dose activity change, negative = inhibition, most hits filed as inhibitors; further: on the % scale 0 is the no-effect control and ±100 the full control effect; nearly all actives have a fitted effect of over 55% in size
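qHTS (up to 57 uM final) was run with 24 h compound exposure of reporter cells at 37 °C. Each well was multiplexed: SteadyGlo luminescence measured ATXN2-luciferase expression after a fluorogenic Gly-Phe-AFC viability readout (25 uM final).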
TDP1 cell noCPT – qHTS for Inhibitors of human tyrosyl-DNA phosphodiesterase 1 (TDP1): qHTS in cells in absence of CPT | DT40 Tdp1-/- hTDP1 cells, no CPT, ATP luminescence, 48 h | Potency, µM (titrated, usually from 46.2 µM), inactives show at the top dose activity change, negative = growth inhibition, hits mostly inhibitors | 420,000 compounds, 15% hits | AID 686978, 2013; further: on the % scale 0 is the no-effect control and ±100 the full control effect; nearly all actives have a fitted effect of over 55% in size
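Stably hTDP1-transfected Tdp1-null chicken DT40 cells were treated with library compounds minus camptothecin and grown for at least 48 hr at 37 °C, after which cellular ATP was quantified by luminescence.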
HepG2 viability – qHTS for Inhibitors of TGF-b: Cytotox Counterscreen. HepG2 CAGA-GFP viability, ATP luminescence, 18 h. Potency, µM (doses to about 46.1 µM), for the others: top-dose activity change, negative = cytotoxicity, hits mostly cytotoxic. 410,000 compounds, 0.76% hits. AID 588856, 2011
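HepG2 CAGA-GFP cells (1000/well, DMEM with 1% FBS) received compound, then TGF-beta at 500 pg/mL final, and were incubated 18 hours at 37 degrees C. Viability was read by CellTiter-Glo luminescence. Media-only wells were set as complete cell-killing and DMSO as no toxicity.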
S2 tox – Viability Counterscreen for Primary qHTS for Inhibitors of ATXN expression | AID 651635, 2014 | Potency, µM (series often up to 56.7 µM), most hits filed as cytotoxic | 400,000 compounds, 0.49% hits | S2 cells (HEK-293 line with an ATXN2-luciferase reporter) viability, CellTiter-Fluor protease fluorescence, 24 h; further: nearly all actives have a fitted effect of over 40% in size
* marks the source's active call; other numbers are inactive results; i = inactive; ? = inconclusive; · = not tested or not shown. The call rests on the fitted dose curve; in most records, active means well fitted curve in the direction sought with a large enough effect; inconclusive means small, poorly fitted or top-dose-only effect, or another doubt; inactive means no such curve, though single readings can be large; an effect the other way counts as inactive or inconclusive. Potency means the concentration at half of the fitted maximal effect.

SMILES	TDP1 cell CPT	TGFb SMAD3 inh	ATXN2 expr inh	TDP1 cell noCPT	HepG2 viability	S2 tox
CC1CCN(CC(=O)Nc2ccccc2C(=O)c2ccccc2)CC1	20.6µM*	-5.8%	3.8%	14.6µM*	-16.3%	i
Cc1ccc(-c2n[nH]c(=S)n2/N=C/c2c(C)nn(-c3ccccc3)c2C)cc1	?	-22.8%	-0.1%	16.4µM*	7.7%	i
Cc1ccc(/C=N/NS(=O)(=O)c2ccc([N+](=O)[O-])cc2)o1	-5.1%	-11.8%	4.4%	-27.5%	-27.0%	i
COCCCNC(=O)c1cccn2c(=O)c3cc4ccccc4cc3nc12	18.4µM*	4.1%	?	7.31µM*	-18.2%	?
CCCCCNC(=O)c1ccc2c(c1)nc(C)n2-c1cccc(C)c1	14.6µM*	22.3%	-15.1%	?	9.8%	i
C=CC[n+]1c(-c2ccc(OC)cc2)csc1NNC(=O)Nc1ccccc1	7.31µM*	?	-6.2%	5.17µM*	-4.3%	i
COc1cccc(C=NCCCN=Cc2cccc(OC)c2O)c1O	-6.5%	?	7.8%	10.2%	-5.2%	i
CC(C)CC(=O)NC(NC(=S)Nc1sc2c(c1C#N)CCCC2)C(Cl)(Cl)Cl (stereo not given)	16.4µM*	15.8µM*	?	?	-42.2%	i
COc1c[nH]n(-c2ccccc2)c(=O)c1=O	-8.6%	4.9%	-20.6%	4.6%	-3.6%	i
COc1ccc(-n2c(O)c(/C=N/NS(=O)(=O)c3ccc(C)cc3)c3ccccc3c2=O)cc1OC	18.4µM*	142.6%	-15.3%	16.4µM*	19.8%	·
Cc1ccc(NC(=O)c2cc(Cl)ccc2[N+](=O)[O-])cc1C	6.3%	-23.7%	-38.4%	10.4%	-17.1%	?
Cc1ccc(C(=O)Nc2nc(-c3ccc(F)cc3)cs2)o1	?	1.8%	16.7%	?	-1.9%	i
CCC(C)NCCOCCOc1ccc(Cl)c(C)c1C (stereo not given)	14.6µM*	-30.2%	-22.4%	13µM*	-17.8%	i
Cc1cc(NC(=O)Nc2cc(F)ccc2F)no1	-25.6%	?	·	1.9%	-18.0%	i
CC1CCCN(c2nc3c(c(=O)n(C)c(=O)n3C)n2Cc2ccccc2)C1 (stereo not given)	?	-22.2%	-0.3%	23.1µM*	-2.3%	i
O=C(CSc1ccc2nnc(CCNC(=O)c3ccccc3)n2n1)NCCc1ccccc1	-1.5%	-2.3%	-8.7%	7.4%	-2.5%	i
CCOC(=O)c1ccc(NC(=S)NNC(C)(C)C)cc1	5.8µM*	?	·	5.8µM*	-93.5%	?
O=C(Cc1ccccc1)NC(NC(=O)Cc1ccccc1)c1cccc([N+](=O)[O-])c1	?	12.2%	·	18.4µM*	12.7%	?
C=CCNc1nc(NCc2ccccc2)c(C#N)c2c1CN(C)CC2	18.4µM*	-0.6%	-2.5%	?	-60.7%	i
CN(c1cccc(NC(=O)COc2ccc(Cl)cc2Cl)c1)S(C)(=O)=O	20.6µM*	-29.8%	40.5%	?	-19.0%	i
Cc1cccc(-c2noc(-c3csc([C@@H]4C[C@H](O)[C@@H](CO)O4)n3)n2)c1	?	1.8%	16.3%	?	-15.9%	i
Cc1ccc(NC(=O)COC(=O)C(NS(=O)(=O)c2ccc(Cl)cc2)C(C)O)c(Br)c1 (stereo not given)	-10.7%	0.0%	13.0%	-19.6%	-18.3%	i
COc1ccc(C2=NO[C@@H]3C(=O)N(c4ccc(C)cc4C)C(=O)[C@H]23)cc1OC	25.9µM*	14.8%	-0.3%	?	-6.4%	i
Cc1cccc2cc(CN(CCCN3CCOCC3)Cc3nnnn3C(C)(C)C)c(=O)[nH]c12	-23.1%	-8.0%	-2.1%	-2.5%	-3.3%	i
Cc1ccc(CSCCNC(=O)CN(c2cccc(C)c2C)S(=O)(=O)c2ccccc2)cc1	?	6.2%	-9.5%	?	-33.8%	i
SMILES	TDP1 cell CPT	TGFb SMAD3 inh	ATXN2 expr inh	TDP1 cell noCPT	HepG2 viability	S2 tox
Cc1ccc(CCNC(c2ccc(F)cc2)c2nnc(-c3ccccc3Cl)o2)cc1 (stereo not given)	?	?	7.7%	?	-24.1%	i
COc1ccc(-n2c(=O)c3c4c(sc3n(Cc3ccc(F)cc3)c2=O)CCCC4)c(OC)c1	20.6µM*	2.0%	11.6%	14.6µM*	-0.4%	i
COC(=O)CCN(Cc1ccco1)S(=O)(=O)c1ccc(F)cc1Br	·	0.4%	·	·	3.7%	·
O=S(=O)(NC1c2cccc3cccc(c23)C1Sc1ncccn1)c1ccccc1 (stereo not given)	?	?	-4.2%	20.6µM*	-12.6%	i
CC(N=C1NS(=O)(=O)c2ccccc21)C(=O)N1CCc2ccccc2C1 (stereo not given)	-12.0%	18.8%	5.4%	-5.0%	69.2%	i
COc1ccc(N2C(=O)c3ccccc3C2O)cc1 (stereo not given)	-19.8%	4.0%	22.3%	-18.4%	-20.9%	i
COC(=O)[C@@]12CCCCN1[C@H](c1ccc(-c3cccc(Cl)c3)cc1)[C@H]1C(=O)N(C)C(=O)[C@H]12	?	3.6%	?	23.1µM*	-6.4%	i
